Experimental data: PubChem BioAssay (NCATS)
Records with an inconclusive call do not appear. Calls of active or inactive are those of the source. Calls follow the shape of the dose curve; as a rule, active = well fitted cell-killing curve with a large enough effect; inconclusive = small, poorly fitted or top-dose-only effect, or effect the other way; inactive = no such curve, though single readings can be large or run the other way.

Experiments:
[1] = Viability qHTS for spleen associated tyrosine kinase inhibitor (SYKi) naive MV4-11 cells (AID 1963823); also: nearly all actives have a fitted effect of over 40% in size
Method in brief: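 Viability of MV4-11 AML cells lacking prior SYK inhibitor exposure is scored by CellTiter-Glo luminescence following 72 hr compound incubation at 37 C, 5% CO2, seeded at 500 cells per well.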

[2] = Viability qHTS for spleen associated tyrosine kinase inhibitor (SYKi) drug resistant MV4-11 cells (AID 1963824); also: nearly all actives have a fitted effect of over 35% in size
Method in brief: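 SYK-inhibitor-resistant MV4-11 AML cells were seeded at 500 per well onto compound and cultured 72 hours (37 °C, 5% CO2). CellTiter-Glo was then added, and after 10 min at room temperature, luminescence gave viability.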
Potency is read from the fitted curve at half-maximal effect.

| SMILES | Potency [1] | Potency [2] |
| --- | --- | --- |
| O=C(c1ccc(-c2ccc(Cl)cc2)o1)N(Cc1ccccn1)c1ccc(N2CCNCC2)cc1 | 13 µM (active) | 9.2 µM (active) |
| CC(C)(OC1OC(CO)C(O)C(O)C1O)C1CCC(O)(CO)C2CC(O)C(C)(O)C2C1 (stereo not given) | inactive | inactive |
| CCCc1cc(C(=O)N[C@H](Cc2ccc(-c3cccc(OC(F)(F)F)c3)nc2)C(=O)N[C@@H]2CCNC2)sc1C | 6.61 µM (active) | 7.42 µM (active) |
| O=C(CCCCCCC(=O)Nc1ccc(C2OC(CSc3nc(-c4ccccc4)c(-c4ccccc4)o3)CC(c3ccc(CO)cc3)O2)cc1)NO (stereo not given) | 7.31 µM (active) | 9.2 µM (active) |
| C=C[C@@]12COC(=O)C(=C)[C@@H]1[C@@H](O)[C@H](C(=C)C(=O)OC)[C@@H](O)C2 | inactive | inactive |
